In the library only some 7.4% were active in any assay of this set; here they are far more common.
HEK293 tox: HEK 293 cell cytotoxicity | hit rate 6.6% among 94,000 | HEK 293 viability, ATP luminescence (CellTiter-Glo), 48-72 h | Potency, µM (series often up to 115 µM), for the others: top-dose activity change, negative = cytotoxicity, hits mostly inhibitors; further: nearly all actives have a fitted effect of over 60% in size
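qHTS cytotoxicity; HEK 293, 250 cells/well; compound pinned; 48 or 72 hr, 37 degree Celsius, 5% CO2, 95% humidity; CellTiter-Glo, 10 min RT; luminescence (ATP).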
FLuc inh: blocks purified firefly luciferase enzyme activity | P08659 | purified P. pyralis luciferase, luminescence, biochemical | Potency, µM (highest dose often 115 µM), actives largely listed as inhibitors | hit rate 2.5% among 76,000 | AID 1347043; further: nearly all actives have a fitted effect of over 65% in size
Target sequence (P08659 whole entry, looked up): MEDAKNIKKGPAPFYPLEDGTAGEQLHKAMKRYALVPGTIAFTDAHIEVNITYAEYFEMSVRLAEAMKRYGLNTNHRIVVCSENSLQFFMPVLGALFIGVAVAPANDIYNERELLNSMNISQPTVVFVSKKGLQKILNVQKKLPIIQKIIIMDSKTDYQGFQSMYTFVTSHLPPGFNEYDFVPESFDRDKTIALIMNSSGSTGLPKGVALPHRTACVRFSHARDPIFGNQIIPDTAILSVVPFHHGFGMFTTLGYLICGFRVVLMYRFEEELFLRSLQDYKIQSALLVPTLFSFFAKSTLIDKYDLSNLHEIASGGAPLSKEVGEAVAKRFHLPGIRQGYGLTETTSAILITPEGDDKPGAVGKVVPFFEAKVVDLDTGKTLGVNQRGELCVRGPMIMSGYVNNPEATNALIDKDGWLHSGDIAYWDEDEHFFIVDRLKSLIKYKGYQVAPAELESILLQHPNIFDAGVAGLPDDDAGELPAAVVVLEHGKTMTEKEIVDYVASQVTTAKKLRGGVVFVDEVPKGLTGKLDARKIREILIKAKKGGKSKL
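Luminescence read by CCD imager after adding enzyme (10nM final) to wells holding compound, titrated in qHTS. Substrates 10uM each D-luciferin and ATP; buffer 50mM Tris acetate pH 7.5, 10mM Mg acetate, Tween-20, BSA.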
NPR1 antag: human Npr1 receptor antagonism. P16066. HEK293 hNpr1 GloSensor cGMP, ANP-stimulated luminescence. Potency, µM (doses to about 46.3 µM), for the others: top-dose activity change, negative = inhibition, hits mostly inhibitors. hit rate 1.6% among 76,000; calls by dose curve; further: nearly all actives have a fitted effect of over 60% in size
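HEK293 cells stably expressing human Npr1 and cGMP GloSensor pGS-40F, loaded 2 h with 2% GloSensor reagent, given compound 30 min at room temperature. Luminescence read before and 20 min after 0.1 nM hNppA.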
HEK293 viab: reduces viability of HEK-293 SNCA reporter cells; HEK-293-SNCA-luc viability, GF-AFC fluorescence, 24 h; Potency, µM (highest dose often 57.1 µM), without a hit: at the highest dose activity change, negative = cytotoxicity, hits mostly cytotoxic; hit rate 0.12% among 150,000;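 further: 0% = DMSO-treated cells and -100% = medium-only wells without cells; nearly all actives have a fitted effect of over 30% in size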
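HEK-293-SNCA-luc cells (1500/well) plated 24 h, then exposed 24 h to a dilution series; GF-AFC added 30 min at 37C, fluorescence 405/540 nm; normalised to medium-only and DMSO wells, Hill fit.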
3T3 cytotox: kills NIH 3T3 cells; hit rate 4.3% among 94,000; NIH 3T3 viability, CellTiter-Glo ATP luminescence, 48-72 h; Potency, µM (doses to about 96.7 µM), for inactives: at the highest dose activity change, negative = cytotoxicity, actives largely listed as inhibitors; further: nearly all actives have a fitted effect of over 55% in size
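Cytotoxicity was measured by CellTiter-Glo ATP luminescence after 48 or 72 h compound exposure at 37 °C. Mouse NIH 3T3 fibroblasts were seeded at 400 cells/well and dosed by 23 nL pin transfer.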
SNCA expr inhib: SNCA gene expression inhibition; HEK-293 SNCA-luciferase knock-in, luminescence, 24 h; Potency, µM (series often up to 57.2 µM), for the others: top-dose activity change, negative = inhibition, most hits filed as inhibitors; hit rate 0.17% among 140,000; AID 1671194;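 further: plate controls were DMSO cells for no effect and cell-free wells for full effect; nearly all actives have a fitted effect of over 45% in size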
Starred values were filed as active, the others as inactive; i = inactive; ? = inconclusive; nt = not tested or not shown; ! = not active in a repeat; [ ] = another dose, or the depositor's remark. Unless noted, the call rests on the fitted dose curve; in most records, active means well fitted curve in the direction sought with a large enough effect; inconclusive means small, poorly fitted or top-dose-only effect, or another doubt; inactive means no such curve, though single readings can be large; an effect the other way counts as inactive or inconclusive. Unless noted, on the % scale 0 is the no-effect control and ±100 the full control effect; potency means the concentration at half of the fitted maximal effect.

SMILES | HEK293 tox | FLuc inh | NPR1 antag | HEK293 viab | 3T3 cytotox | SNCA expr inhib
Cn1nccc1C(=O)N1[C@H]2CC[C@@H]1c1cnc(-c3ccc(F)cc3)nc1C2 | ? | i | ? | -10% | ? | -2%
COc1ccc(CNC[C@H]2C[C@@H]3CCN2C[C@@H]3c2cc(-c3ccc4ccccc4c3)nn2C)cc1 | ? | i | 0% | -17% | 25µM* | 7%
N#Cc1cccc(NC(=O)NC[C@H]2C[C@@H]3CCN2C[C@@H]3CN2CCN(c3ccccc3)CC2)c1 | ? | i | -16% | ? | 22µM* | ?
Cn1ccc2ccc(C(=O)N3CCC(C#N)(c4ccccc4)CC3)cc21 | ? | i | -23% | -2% | ? | -5%
COc1ccccc1-c1cc([C@H]2CN3CC[C@H]2C[C@@H]3COC(=O)Nc2ccc(C(C)C)cc2)nc(C)n1 | 5µM* | 18µM* | -26% | ? | ? | ?
O=C1OCC2(CCN(Cc3cccc(Cl)c3)C2)N1c1ccncc1 (stereo unspecified) | ? | i | -2%[70.6 µM] | 14%[87.6 µM] | -14%[138 µM] | -15%[87.6 µM]
Cc1cccc(CC(=O)N2[C@H]3CC[C@@H]2c2cnc(-c4ccc(F)cc4)nc2C3)c1 | ? | i | -19% | 6% | ? | -10%
CCN1CCN(C(=O)Cc2ccc(Nc3ncc(F)c(Nc4ccc(C(=O)Nc5ccccc5Cl)cc4)n3)cc2)CC1 | nt | nt | nt | 24µM*! | nt | 32%
Cc1cccc([C@H]2C[C@@H](O)[C@@H](O)[C@@H]2NCC2CCCC2)c1 | 50µM* | i | -28%[70.6 µM] | -13%[87.6 µM] | 89µM* | -29%[87.6 µM]
O=C1CO[C@H]2CN(Cc3ccccn3)C[C@H]2N1Cc1ccccn1 | ? | i | 3%[70.6 µM] | -17%[87.6 µM] | ? | 12%[87.6 µM]
OC(CNc1ccccc1)Cn1c2ccc(Br)cc2c2cc(Br)ccc21 (stereo unspecified) | nt | nt | nt | -15% | nt | nt
O=C(NC[C@H]1C[C@@H]2CCN1C[C@@H]2CN1CCN(c2ccc(F)cc2)CC1)Nc1cccc(F)c1 | 28µM* | i | -19% | -11% | 22µM* | ?
c1ccc(Nc2cc3c(cn2)CN(CC2CC2)CCN3)cc1 | 35µM* | 35µM* | 4%[70.6 µM] | ? | ? | 65%[87.6 µM]
CO[C@H]1C[C@H](O[C@H]2CC[C@@]3(C)C(=CCC4C3CC[C@]3(C)[C@@H](C5=CC(=O)OC5)CC[C@]43O)C2)O[C@@H](C)[C@@H]1O[C@@H]1O[C@H](CO[C@@H]2O[C@H](CO)[C@@H](O)[C@H](O)[C@H]2O)[C@@H](O)[C@H](O)[C@H]1O (stereo partly specified) | nt | nt | nt | -2%[12.5 µM] | nt | nt
CC(=O)NC[C@H]1C[C@@H]2CCN1C[C@@H]2c1cc(-c2cccs2)nc(C)n1 | ? | i | -14%[70.6 µM] | -7%[87.6 µM] | ? | 0%[87.6 µM]
CN1CCNc2cc(NCc3ccccc3)ncc2C1 | ? | 25µM* | -2%[70.6 µM] | -21%[87.6 µM] | 89µM* | 118%[87.6 µM]
O=C(c1ccccc1)N1C[C@@H]2C[C@H](C1)c1ccc(NS(=O)(=O)c3cccs3)c(=O)n1C2 | i | i | 3% | 5% | 4% | -5%
C=C[C@H]1CN2CC[C@H]1C[C@@H]2CNS(=O)(=O)c1ccc2ccccc2c1 | 112µM* | i | 1%[70.6 µM] | -4%[87.6 µM] | ? | 3%[87.6 µM]
COc1ccc(-c2cc([C@H]3CN4CC[C@H]3C[C@@H]4CNC(C)=O)n(C)n2)cc1 | -3%[172 µM] | i | 6%[70.6 µM] | 2%[87.6 µM] | ? | 19%[87.6 µM]
COc1cc2c(cc1Oc1cccc(N(C)C)c1)NC(=O)C21CCN(Cc2nccn2C)CC1 | ? | i | -23% | 13% | -18% | 34%
CN1CCN(C(=O)Cc2c[nH]c3ncc(-c4cccc(OC(F)(F)F)c4)cc23)CC1 | ? | i | -1%[70.6 µM] | -13%[87.6 µM] | 79µM* | -13%[87.6 µM]
CCc1cnc(N2CCC3(CC2)C(=O)Nc2cc(OC4CCCC4)c(OC)cc23)nc1 | 79µM* | i | -1%[70.6 µM] | 8%[87.6 µM] | ? | -19%[87.6 µM]
